Data on 40 compounds can be found in ChEMBL document CHEMBL3988442, “University of Dundee, Small-Polar-MMV Screening Library” (2021).

SMILES strings stand for the structures.

The target of the test is AMP-activated protein kinase, AMPK (Homo sapiens) (UniProt P54646+O43741+P54619+Q9UGJ0+Q9Y478+Q13131+Q9UGI9). Put plainly: AMP-dependent Kinase enzyme assay. An in vitro enzyme assay that detects ADP turnover that is directly proportional to AMPK activity. This uses naive AMPK that is activated during the assay with MK-8722. The test is classed as functional. More on the design: scale not given: direction of the effect not stated beside the values. To be noted: 30 µM.
`CCCNC(=O)c1cnc2n1CCCC2`: the Percent Effect worked out at 0.00547%.
`Cc1cc(CN(C)C(C(=O)O)c2cccc(C(F)(F)F)c2)on1` (stereo not given): the Percent Effect is 3.9%.
For the compound `COC[C@]1(O)CCN(c2cc(C3CC3)ncn2)CC1(C)C`, the Percent Effect came out at 10.6%.
As for `Cc1cc(-c2cnc(N3CCC(O)CC3)nc2C(C)C)on1`, the Percent Effect stood at 20.1%.
`N#Cc1ccc(SCCC(=O)O)cc1`: the Percent Effect is 6.5%.
Turning to `Cc1ccc(-c2cc(CNC(=O)NC3CCCCNC3=O)on2)cc1` (stereo not given), the Percent Effect is -0.304%.
For the compound `COc1c(C)cnc(CN2CCCC2c2noc(C3CC3)n2)c1C` (stereo not given), the Percent Effect was -14.3%.
In the case of `O=C(NCc1cccnc1-n1cncn1)c1cc(Cl)ccn1`, the Percent Effect was -11.1%.
On to `O=C(NCC(O)Cc1ccccc1)c1ccc2[nH]c(=O)[nH]c2c1` (stereo not given), for which the Percent Effect worked out at 11.7%.
For the compound `CC(C)c1nc(CSc2nnc(-c3cccs3)n2CC(N)=O)no1`, the Percent Effect was -6.28%.
Consider `CC(CC(F)(F)F)NCc1ccccc1-n1ccnc1` (stereo not given), for which the Percent Effect is -3.96%.
`O=C1OCCN1Cc1nc(C2(c3ccc(F)cc3)CCOC2)no1` (stereo not given): the Percent Effect was 8.23%.
`CN(Cc1ccc(OCC(=O)N2CCOCC2)cc1)S(C)(=O)=O`: the Percent Effect is -30.8%.
Under `CC(NC(=O)c1ccc2c(c1)COC2)c1cccc(N2CCOC2=O)c1` (stereo not given) stands 5.03%; under `O=C(Nc1cn[nH]c1)NC1CCN(c2ccccc2OC(F)F)C1` (stereo not given), -1.4%; under `CCOCCNC(=O)CCC1CCCO1` (stereo not given), 2.99%.
With `O=C(CC1COCCN1)N1CCCN(C2Cc3ccccc3C2)CC1` (stereo not given), the Percent Effect was -11.6%.
In the case of `CC(C)[C@@H]1CN(c2ccc(C(F)(F)F)cn2)C[C@H]1NS(C)(=O)=O`, the Percent Effect stood at 3.23%.
Then `Cc1cc(NC(=O)C2CCN(c3ncccc3C#N)CC2)no1`, with 4.93%; and `Cc1nc2c(c(NC(C)c3nnn[nH]3)n1)Cc1ccccc1OC2` (stereo not given), with -6.31%.
Then `CO[C@H]1CN(Cc2c(C)ccc3ncccc23)CC[C@H]1N`, with 1.31%.
As for `CN(C)CC1(O)CCCN(C(=O)CCn2cc(Cl)cn2)C1` (stereo not given), the Percent Effect was 4.94%.
Then `CCc1cc(CNC(=O)c2cc(NC(=O)C(C)C)ccc2Cl)[nH]n1`, with 0.911%; and `O=C1CN(C(=O)c2cc3c(F)cc(Br)cc3[nH]2)CCN1`, with 8.46%; and `O=C(NCc1cc(-c2ccccc2)no1)NC1CCCCNC1=O` (stereo not given), with -4.86%.
For the compound `CC(C(=O)NC1(C#N)CCCCC1)N1CCc2c(ncn2C2CC2)C1` (stereo not given), the Percent Effect is -1.93%.
As to `CCCN1CCC(CC(=O)NCCc2nc(C)cc(C)n2)CC1`, the Percent Effect is 6.07%.
`Cc1cccc(N2CCN(C(=O)CNCCn3cc(C)cn3)CC2)c1`: the Percent Effect is -4.92%.
`O=C(c1ccnc(CC2COc3ccccc3C2)c1)N1CCCC1` (stereo not given): the Percent Effect amounted to 7.97%.
As for `COc1ccc(Cc2nnc(NC(=O)C3CC34CCC4)s2)cc1OC` (stereo not given), the Percent Effect was 4.1%.
In the case of `Cc1nc2n(n1)CC(Nc1nc(C(F)(F)F)nc3ccccc13)CC2` (stereo not given), the Percent Effect was found to be 1.51%.
For `C[C@@H]1CN(c2ccc(Cl)cn2)CC[C@@]1(O)C1CCOCC1`, the Percent Effect worked out at 5.56%.
Under `CC(=O)NC1CCCN(c2nc3ccccc3cc2CO)C1` (stereo not given) stands 3.71%.
Then `CC(C)C1C(=O)NCCN1C(=O)CCCc1nc(C(C)(C)C)no1` (stereo not given), with -5.25%.
Under `COc1cccc([C@@]2(O)CC[C@@H]3CN(C(=O)c4c[nH]nc4C)C[C@@H]32)c1` stands 10.8%; under `CCOc1ccc(C(=O)NC2CC2)cc1C`, 4.59%; under `Cc1cccc2nc(CN3CCC(N4CCN(C)C4=O)CC3)cn12`, 6.81%.
Regarding `Cc1noc(C)c1C(=O)N(C)C(C)c1ccncc1` (stereo not given), the Percent Effect was -0.736%.
Then `Cc1cc(NC(C)c2nnn[nH]2)n2nc(C)c(C)c2n1` (stereo not given), with 20.6%.
Then `CN(Cc1csc(-c2cccs2)n1)CC(O)CO` (stereo not given), with 5.86%.
